# This is a sample that favours compounds with a hit; in the whole collection about 7.4% have one here.
# SMN2 splice up: SMN2 splice variant enhancement; HEK293 SMN2-luciferase splicing reporter, luminescence, 30-36 h; Potency, µM (highest dose often 46.1 µM), for the others: top-dose activity change, positive = activation, hits mostly activators; hit rate 2.8% among 210,000; AID 1458; note: % of control where 0% means no effect; nearly all actives have a fitted effect of over 55% in size
#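 qHTS luciferase splicing reporter: luminescence rises when SMN2 exon 7 is included in transfected HEK293 cells. Compound exposure lasted 30-36 h at 37C, with 4.5 mM final sodium butyrate as control, followed by a ONE-Glo read.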
# p53 reactivator: restores transcriptional activity of mutant p53; Potency, µM (titrated, usually from 92.2 µM), without a hit: at the top dose activity change, positive = activation, most hits filed as activators; AID 504706; H1299 p53-A138V BP100-luciferase reporter, luminescence, 24 h; hit rate 0.063% among 320,000; note: % of control where 0% means no effect; nearly all actives have a fitted effect of over 45% in size
#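 H1299 (p53-null), stable ts p53-A138V + BP100-Luc; 1000 cells/well, Opti-MEM/10% FBS; cpd 4 pt, 1:5; 24 h, 37 deg C, 5% CO2; detection reagent 10 min RT; luminescence.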
# NPC1 promoter act: NPC1 promoter activation; Potency, µM (series often up to 9.22 µM), for inactives: top-dose activation, actives largely listed as activators; Huh7 NPC1 promoter luciferase reporter, 24 h; hit rate 2.4% among 320,000; note: % of control where 0% means no effect; nearly all actives have a fitted effect of over 60% in size
#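 Stable NPC1-promoter luciferase Huh7 line; cpd (DMSO) 24 h, 37 °C, 5% CO2; Amplite luciferase reagent 10 min RT; luminescence readout. qHTS format.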
# ELG1 genotox: induces genotoxicity in HEK293T cells with luciferase-tagged ELG1 | HEK293T ELG1-luciferase reporter, luminescence, 16 h | Potency, µM (series often up to 46 µM), without a hit: top-dose activity change, positive = activation, actives largely listed as activators | hit rate 1.3% among 330,000; note: % of control where 0% means no effect; nearly all actives have a fitted effect of over 60% in size
#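 HEK293T cells expressing luciferase-tagged ELG1 were treated with compound or DMSO for 16 hr at 37°C. Luciferase activity was then read after 30 min with ONE-Glo at room temperature; rising signal flags genetic stress.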
# Rab9 prom act: activators of Rab9 promoter; AID 485297; Huh7 Rab9 promoter-luciferase reporter, luminescence, 24 h; Potency, µM (top dose mostly 9.22 µM), inactives show at the highest dose activation, negative = inhibition, actives largely listed as activators; hit rate 2.8% among 320,000; note: % of control where 0% means no effect; nearly all actives have a fitted effect of over 60% in size
#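 Using Huh7 cells stably transfected with Rab9 promoter–luciferase, compounds were incubated 24 h at 37 °C, 5% CO2; luciferase luminescence was read 10 min after reagent addition.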
# FLuc counter: inhibits or activates purified firefly luciferase, miR-21 counter-screen | P08659 | purified FLuc, Km substrates, luminescence inhibition | Potency, µM (titrated, usually from 57.5 µM), for the others: top-dose activity change, negative = inhibition, actives largely listed as inhibitors | hit rate 6.9% among 360,000 | AID 588342;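 note: plate controls were vehicle for no effect and reference inhibitor for full effect; nearly all actives have a fitted effect of over 55% in size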
# Target sequence (P08659 whole entry, looked up): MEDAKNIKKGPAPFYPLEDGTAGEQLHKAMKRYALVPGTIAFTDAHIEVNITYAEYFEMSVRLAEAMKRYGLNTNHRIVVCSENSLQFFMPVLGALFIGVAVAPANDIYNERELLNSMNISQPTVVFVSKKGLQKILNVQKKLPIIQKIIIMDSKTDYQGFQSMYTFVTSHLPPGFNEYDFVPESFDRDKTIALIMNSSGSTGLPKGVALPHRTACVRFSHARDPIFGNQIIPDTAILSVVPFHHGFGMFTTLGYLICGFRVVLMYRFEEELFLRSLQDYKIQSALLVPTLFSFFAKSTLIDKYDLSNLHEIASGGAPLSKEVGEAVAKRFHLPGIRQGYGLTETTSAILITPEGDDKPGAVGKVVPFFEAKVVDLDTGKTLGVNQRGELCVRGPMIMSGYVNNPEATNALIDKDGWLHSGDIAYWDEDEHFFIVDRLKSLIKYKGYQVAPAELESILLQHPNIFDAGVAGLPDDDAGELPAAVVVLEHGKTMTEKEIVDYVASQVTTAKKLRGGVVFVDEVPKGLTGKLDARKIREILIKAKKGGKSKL
#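 Purified P. pyralis luciferase (10nM final) with 10uM D-luciferin and 10uM ATP (Km levels) in 50mM Tris acetate pH 7.5, 10mM Mg acetate, 0.01% Tween-20, 0.05% BSA; qHTS 6-point titration, ~60 µM downward; luminescence read.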
# The depositor's hits bear a star; u = inconclusive; x = no result given; [ ] = dose if it differs, or a comment. Calls come from the whole dose curve; as a rule, active = well fitted curve in the direction sought with a large enough effect; inconclusive = small, poorly fitted or top-dose-only effect, or another doubt; inactive = no such curve, though single readings can be large; an effect the other way counts as inactive or inconclusive. Potency is the fitted concentration of half-maximal effect.
SMILES,SMN2 splice up,p53 reactivator,NPC1 promoter act,ELG1 genotox,Rab9 prom act,FLuc counter
O=c1c2ccccc2cnn1CCOc1ccccc1,x,1%,0.089µM*,u,0.1µM*,0.3µM*
O=C(/C=C/Nc1cccc(O)c1)c1ccccc1,u,u,u,u,23%,0.17µM*
Cc1ccc(N=c2oc3cc(O)ccc3cc2C(N)=O)cc1,x,u,u,-2%,4.5µM*,19µM*
Cc1ccccc1NC1=CC(=O)CC(C)(C)C1,0%,8%,-4%,-2%,11%,-2%
C/C(=N\Nc1ccccn1)c1ccc(OC(F)F)cc1,21%,16%,10%,u,26%,15µM*
CCOCCCN(Cc1ccco1)S(=O)(=O)c1cc2c(cc1Cl)NC(=O)CO2,x,x,x,x,x,-12%
C/C(=N\Nc1ccc(Cl)c(C(=O)O)c1)c1cccc2ccccc12,x,16%,4%,27%,16%,u
O=C(COc1ccc(Cl)cc1)Nc1cccc(-c2ccc(N3CCOCC3)nn2)c1,x,16%,3.2µM*,2.1µM*,1.6µM*,1.3µM*
Cc1ccc(Cn2c(=O)n(Cc3ccc(Cl)cc3)c(=O)c3cccnc32)cc1,-2%,x,x,x,x,-10%
CCOc1cc(/C=N/NC(=O)c2ccc(O)cc2)ccc1Oc1nc(Cl)ncc1F,3%,7%,-1%,-12%,1%,-17%
CC(=O)Nc1cccc(NC(=O)CSc2nnc(NC(=O)c3ccco3)s2)c1,x,8%,-4%,15%,23%,19µM*
COc1ccc(N/C=C2/Sc3ccccc3NC2=O)cc1,13µM*,3%,u,u,u,2.7µM*
CCCCNC(=O)CCC(=O)Nc1ccc2nc(N3CCOCC3)cc(C)c2c1,21%,20%,u,12%,u,15µM*
Cc1cc(N2CCCCC2)nc2ccc(NC(=O)CCC(=O)NCCC(C)C)cc12,65%,19%,u,u,3.2µM*,7.6µM*
CCOc1ccc(N(C)S(=O)(=O)c2c[nH]c(C(=O)OC)c2)cc1,x,-2%,-2%,0%,0%,-1%
Cc1ccc(N/C=C2/Sc3ccccc3NC2=O)cc1,u,u,u,u,3.2µM*,1.9µM*
Cc1cc(=O)[nH]c(SCC(=O)Nc2nnc(CC(C)C)s2)n1,-19%,3%,0%,-1%,-1%,3%
COc1ccc2[nH]c(-c3ccccc3)cc2c1,x,u,1.6µM*,u,0.89µM*,6µM*
Clc1ccc(-n2cc(COCc3ccccc3)nn2)cc1,13µM*,28%,0.89µM*,u,0.89µM*,1.9µM*
Cc1ccc(Cl)cc1N1CCN(C(=O)c2noc3c2CCCC3)CC1,x,x,x,x,x,-11%
CCOc1ccc(-c2cc(C(=O)NCCc3ccc(C)cc3)c3ccccc3n2)cc1,x,x,x,x,x,1.3µM*
O=C(Nc1ccccc1Cl)c1ccc2ccccc2c1,x,33%,-8%,4%,0%,-8%
Cc1ccc(/C=C2\OC(=O)c3ccccc32)cc1,u,u,-2%,u,0%,1.1µM*
Cc1ccc(-c2csc(NC(=O)/C=C/c3ccco3)c2C(=O)O)cc1,11µM*,u,3.2µM*,u,1.8µM*,6µM*
CC(=O)Nc1cccc(-c2nnc(-c3ccccc3)o2)c1,13µM*,u,3.5µM*,8.2µM*,3.5µM*,12µM*
SMILES,SMN2 splice up,p53 reactivator,NPC1 promoter act,ELG1 genotox,Rab9 prom act,FLuc counter
OCCNCCCCOc1ccc(OCc2ccccc2)cc1,16µM*,u,u,u,3.5µM*,11µM*
CCOC(=O)CC1(NC(=O)c2cc(COc3cccc(OC)c3)on2)CCCCC1,x,16%,-3%,0%[9.26 µM],-1%,-3%
O=C1/C(=C/c2ccc(O)cc2)CCc2ccc([N+](=O)[O-])cc21,8%,u,-6%,0%,-1%,-20%
C=C1C[C@H](O)[C@@H]2[C@H](OC(=O)[C@H]2C)[C@H]2[C@H](C)[C@@H](O)C[C@@H]12,x,3%,-3%,1%,-3%,2%
O=C(COCc1cc(-c2cccs2)on1)N1CCN(c2cccc(Cl)c2)CC1,x,x,x,x,x,-17%
O=C(Nc1cccc(O)c1)c1cccc(S(=O)(=O)N2CCCCCC2)c1,x,21%,3%,7%,-5%,u
O=C(CSc1nnc(NCc2ccccc2)s1)c1ccco1,9%,5%,17%,5%,10%,15µM*
COc1ccc(C(=O)O/N=C(/C)c2cccs2)cc1,-3%,10%,-3%,2%,-2%,0.076µM*
CC(C)(C)NC(=O)c1cnn(-c2ccccc2)c1C1CCN(C(=O)OC(C)(C)C)CC1,x,x,x,x,x,-1%
CCCOC(=O)c1cccc(Nc2nc(CCC)cc(=O)[nH]2)c1,-34%,x,x,x,x,-19%
CCN(CC)S(=O)(=O)c1cc(C(=O)Nc2ccccc2C(=O)O)ccc1OC,10%,5%,16%,5%,0%,6µM*
Cc1cnc(C(=O)Nc2ccccc2F)cn1,u,u,3.5µM*,16µM*,18%[1.84 µM],24µM*
Cc1cc(Cl)ccc1OCc1nnc(-c2ccccc2C)o1,x,11%,u,u,4µM*,u
Cc1ccc(NC(=O)c2sccc2C)cc1S(=O)(=O)N(C)C,20%,6%,10%,5%,1%,19µM*
CN1CCc2c(sc3c2C(=O)NC(c2ccc(OC(=O)c4ccc(Cl)cc4)cc2)N3)C1 (stereo not given),-8%,x,x,x,x,-15%
COc1ccc(N2CCN(C(=O)COC(=O)CNC(=O)c3ccccc3)CC2)cc1,x,5%,-2%,10%,5%,4%
CCC(C)[C@H](NC(=O)N1CC(=O)Nc2ccccc21)C(=O)N[C@H](C(=O)O)c1ccccc1 (stereo not given in full),x,0%,-6%,3%,-5%,0%
O=C(Nc1ccccc1O)c1ccccc1O,-3%,13%,u,-12%,20%,9.5µM*
COc1ccc(/C=C(/C#N)c2nc(-c3cc4ccccc4oc3=O)cs2)cc1,4%,x,x,x,x,0%
CNC(=S)Nc1ccc(C)cc1,-3%,-4%,-4%,5%,-3%,2%
CC(C)(C)C(=O)[C@H]1[C@H](c2ccccc2)[C@@]2(N=C(c3ccccc3)OC2=O)C2c3ccccc3C=NN21 (stereo not given in full),13%,2%,0%,3%,-1%,15µM*
O=C(NCc1ccco1)C1CCCN(c2nnc(-n3cccc3)s2)C1 (stereo not given),x,7%,-1%,13%,13%,3%
CCOc1ccc(-c2ccc(SCC)nn2)cc1,4.5µM*,-3%,0.71µM*,1.2µM*,0.63µM*,1.2µM*
COc1cccc(C(=O)NCCS(=O)(=O)NCCc2ccccc2)c1,x,10%,u,u,u,u
